Measurements reported in the supplement of paper PMC12067093, “Discovery and optimisation of a covalent ligand for TRIM25 and its application to targeted protein ubiquitination” (Chemical Science, 2025).
Targets with the largest changes are over-represented here; the source holds about 21,000 in all.

Target: CLIC1_O00299_191_LHIVQVVCKK (UniProt O00299)
Experiment: probe-labelled cysteine peptide fold change vs DMSO (competition) (log2 fold change); higher = less target engagement (more negative = stronger competition)
Settings: THP-1, incubation time: 4 h
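Also: competitive chemoproteomic profiling in live THP-1 cells with an iodoacetamide desthiobiotin (IA-DTB) probe, comparing probe-labelled peptide intensities in compound-treated cells against DMSO-treated controls.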

CC1Cc2ccccc2N1C(=O)C1CCCN(C(=O)CCl)C1 (mixture of isomers) [TRIM25 ligand 11 (diastereomer mixture)]
probe-labelled cysteine peptide fold change (10 µM): -0.428 | probe-labelled cysteine peptide fold change (50 µM): -0.575
